Screens (PubChem BioAssay)
DNMT1 inh = human DNMT1 methyltransferase inhibitors, primary screen, biochemical, molecular beacon, fluorescence, HinP1I cleavage, uHTS | DNA (cytosine-5)-methyltransferase 1 (Homo sapiens), P26358 | inhibition (reported as % activation of signal), % at 10 µM | 360,000 tested, 0.83% active; in the data active = inhibition above about 50%
rCAG RNA binder = binders of r(CAG) RNA repeats, primary screen, biochemical, fluorescence | r(CAG) RNA repeat, TO-PRO-1 dye displacement fluorescence | inhibition, % at 3 µM | 370,000 tested, 1.3% active;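 active = inhibition above the plate cutoff, the mean of all test compounds on that plate plus 3 SD, cut at about 35% in these data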;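 also: 0% = DMSO alone and 100% = 100 µM mitoxantrone as full dye displacement; higher means more dye released from RNA so lower well fluorescence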
UHRF1 MBD2 ctr = UHRF1 methylated DNA binding inhibitors, primary screen, counter-screen for MBD2 inhibitor project, biochemical, TR-FRET, human UHRF1, single concentration; E3 ubiquitin-protein ligase UHRF1 (Homo sapiens), Q96T88; UHRF1 binding to methylated oligo; inhibition, % at 4.4 µM; 370,000 tested, 0.75% active; in the data active = inhibition above about 21%;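 also: UHRF1 SRA domain binding a hemimethylated CpG hairpin DNA probe; 0% = median of test compound wells and 100% = reference inhibitor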
MBD2 inh = inhibitors of MBD2 binding to methylated DNA, primary screen, biochemical, TR-FRET, DNA-binding domain, human | Methyl-CpG-binding domain protein 2 (Homo sapiens), Q9UBB5 | MBD2 binding to methylated oligonucleotide | inhibition, % at 4.4 µM | 370,000 tested, 0.31% active; in the data active = inhibition above about 13%
PG9 Ab binder = binders of HIV-1 gp120 antibody PG9, primary screen, biochemical, TR-FRET; AID 624416, 2012; TR-FRET gp120-PG9 antibody binding; inhibition, % at 6.7 µM; 360,000 tested, 0.43% active; in the data active = inhibition above about 8.5%
LEDGF integ inh = blockers of LEDGF/p75-dependent integrase strand transfer – biochemical, TR-FRET, high throughput, primary screen; HIV-1 integrase (with human LEDGF/p75); TR-FRET IN-LEDGF/p75 DNA integration, Eu/Cy5; inhibition, % at 3.7 µM; 370,000 tested, 0.64% active; AID 743269, 2014;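 active = inhibition above the screen-wide mean plus 3 SD, cut at about 13% in these data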;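 also: signal is the Cy5 over europium emission ratio at 671 and 618 nm; 0% = plate median of compound wells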
DNMT1 confirm = DNMT1 methyltransferase inhibitor retest, confirmation, biochemical, molecular beacon, fluorescence, single concentration; 2,300 tested, 8% active; shares compounds with DNMT1 inh; inhibition, % at 10 µM; DNMT1 molecular beacon HinP1I cleavage;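 active = average inhibition of at least 30% in the single-concentration confirmation test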
DNMT1 interf = shows spectral interference in the DNMT1 beacon assay; shares compounds with DNMT1 inh; DNMT1 molecular beacon spectral interference counterscreen, fluorescence 485/520; activation (fluorescence interference), % at 10 µM; 2,300 tested, 1% active; AID 602387;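 active = activation of at least 30% at 10 µM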;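 also: DNMT1 catalytic domain with a HinP1I cleavage step and a FAM/dabcyl DNA beacon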
* hit, by the source's call. In the library only some 3.5% were active in any assay of this set; here they are far more common.

`c1ccc2n[nH]nc2c1` gave DNMT1 inh -1, rCAG RNA binder 0, UHRF1 MBD2 ctr 0, MBD2 inh -3, PG9 Ab binder -1 and LEDGF integ inh -1.
`Cc1c(NC2=NC3(CCCCC3)Cc3ccccc32)c(=O)n(C)n1-c1ccccc1` gave DNMT1 inh 83*, rCAG RNA binder -10, UHRF1 MBD2 ctr 2, MBD2 inh -3, PG9 Ab binder 3, LEDGF integ inh -2, DNMT1 confirm -1 and DNMT1 interf -2.
For Cc1ccc2nc(NC(=O)C3CCN(S(=O)(=O)c4cc([N+](=O)[O-])ccc4Cl)CC3)sc2c1 the results were DNMT1 inh 60*, rCAG RNA binder 20, UHRF1 MBD2 ctr -2, MBD2 inh 4, PG9 Ab binder 1, LEDGF integ inh 0, DNMT1 confirm 2 and DNMT1 interf -3.
`CCn1cc(S(=O)(=O)NCCc2ccc(OC)c(OC)c2)cn1` gave DNMT1 inh 83*, rCAG RNA binder -4, UHRF1 MBD2 ctr 2, MBD2 inh 6, PG9 Ab binder -1, LEDGF integ inh -3, DNMT1 confirm 3 and DNMT1 interf 0.
Screening NCCCCc1ccc2ccc3cccc4ccc1c2c34 returned DNMT1 inh 37, rCAG RNA binder 20, UHRF1 MBD2 ctr -2, MBD2 inh -2, PG9 Ab binder -3 and LEDGF integ inh -6.
Cc1cc(=O)n(CCO)c(O)c1C#N was read as DNMT1 inh -6, rCAG RNA binder -2, UHRF1 MBD2 ctr -8, MBD2 inh -7, PG9 Ab binder -1 and LEDGF integ inh 6.
Cc1ccccc1-n1c(C)cc(/C=C2/C(=N)N3C(c4ccccc4)=CSC3=NC2=O)c1C was read as DNMT1 inh -11, rCAG RNA binder 9, UHRF1 MBD2 ctr 0, MBD2 inh 1, PG9 Ab binder -3 and LEDGF integ inh -2.
Screening CCCNC(=O)C1(S(=O)(=O)c2ccccc2)CC=CC1 returned DNMT1 inh 92*, rCAG RNA binder 3, UHRF1 MBD2 ctr 0, MBD2 inh -1, PG9 Ab binder -2, LEDGF integ inh -1, DNMT1 confirm 2 and DNMT1 interf 2.
Screening CCOc1ccc(S(=O)(=O)N2CCC(C(=O)NC3CC3)CC2)cc1Cl returned DNMT1 inh 1, rCAG RNA binder 1, UHRF1 MBD2 ctr -1, MBD2 inh 2, PG9 Ab binder -3 and LEDGF integ inh -4.
For CCOC(=O)c1ncccc1NC(=O)CC(=O)Nc1cccnc1C(=O)OCC the results were DNMT1 inh 0, rCAG RNA binder -6, UHRF1 MBD2 ctr 6, MBD2 inh 0, PG9 Ab binder 1 and LEDGF integ inh -1.
COC(=O)c1ccccc1NC(=O)c1cc(-c2cccs2)on1 was read as DNMT1 inh 56*, rCAG RNA binder 0, UHRF1 MBD2 ctr -1, MBD2 inh -1, PG9 Ab binder -1, LEDGF integ inh 1, DNMT1 confirm 3 and DNMT1 interf -3.
For CCc1ccc(-c2nc(NC(=O)c3ccc(OCC(=O)Nc4ccc(F)cc4)c(OC)c3)sc2C)cc1 the results were DNMT1 inh 61*, rCAG RNA binder 5, UHRF1 MBD2 ctr 1, MBD2 inh 2, PG9 Ab binder -1, LEDGF integ inh -1, DNMT1 confirm 0 and DNMT1 interf 1.
`COCCNC(=O)C1CCCN(C(=O)c2ccc3ccccc3n2)CC1` (stereo not given) gave DNMT1 inh 2, rCAG RNA binder 1, UHRF1 MBD2 ctr 2, MBD2 inh 4, PG9 Ab binder -4 and LEDGF integ inh -2.
COc1ccc(/C=C(\C#N)C(=O)Nc2cccc3ncccc23)cc1OC was read as DNMT1 inh -8, rCAG RNA binder 4, UHRF1 MBD2 ctr -8, MBD2 inh -8, PG9 Ab binder -1 and LEDGF integ inh 2.
Screening O=C(COC(=O)C1CCN(S(=O)(=O)c2cc([N+](=O)[O-])ccc2Cl)CC1)Nc1ncc(Cl)cc1Cl returned DNMT1 inh 86*, rCAG RNA binder 13, UHRF1 MBD2 ctr 5, MBD2 inh 4, PG9 Ab binder 1, LEDGF integ inh 2, DNMT1 confirm 4 and DNMT1 interf -3.
For Cc1ccccc1Nc1nnc(SCC(=O)NC(=O)NCc2ccco2)s1 the results were DNMT1 inh 90*, rCAG RNA binder 11, UHRF1 MBD2 ctr 6, MBD2 inh 10, PG9 Ab binder 3, LEDGF integ inh 5, DNMT1 confirm 2 and DNMT1 interf 1.
Cc1ccc(Cn2c(SCc3cccnc3)nc3c2c(=O)n(C)c(=O)n3C)cc1 was read as DNMT1 inh 108*, rCAG RNA binder -6, UHRF1 MBD2 ctr 2, MBD2 inh 5, PG9 Ab binder -1, LEDGF integ inh -2, DNMT1 confirm 7 and DNMT1 interf 5.
`CCCCOCCCNC(=O)C[C@@H]1C[C@@]2(C(=O)OC)CC(C)(C)CC=C2N(Cc2ccccc2)C1=O` gave rCAG RNA binder -1, UHRF1 MBD2 ctr 3, MBD2 inh -6, PG9 Ab binder 2 and LEDGF integ inh 3.
For O=C(Cn1c(=O)n(Cc2ccco2)c(=O)c2c3c(sc21)CCCCC3)c1ccccc1 the results were DNMT1 inh 72*, DNMT1 confirm 2 and DNMT1 interf 2.
`CCOC(=O)NC[C@@]1(C(=O)OC)CC(=O)N(C)[C@@H]1c1ccccc1` gave rCAG RNA binder -2, UHRF1 MBD2 ctr 1, MBD2 inh 0 and LEDGF integ inh -2.
For COC/C=C/C1=CC2=CC(=O)C(C)(OC(=O)c3cnc4ccccc4n3)C(=O)C2=CN1CCOC (stereo not given) the results were DNMT1 inh -9, rCAG RNA binder 6, UHRF1 MBD2 ctr -2, MBD2 inh -5, PG9 Ab binder 0 and LEDGF integ inh 4.
For CCn1nnc(NC(=O)CSc2ccc(Cl)cc2)n1 the results were DNMT1 inh 66*, DNMT1 confirm 5 and DNMT1 interf 2.
